The source of these data is the supplement of paper PMC4709259.

Counter-ions that a name gives are not always drawn. ± gives the standard deviation.

The assay concerns Jurkat. The assay can be described thus: mean cell size (FSC-A) relative to DMSO control (fraction of control); higher = larger cells. The note with it: 48 h. The essentials:
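Jurkat cells at 600 cells/µl were incubated for 1 h and then treated for 48h with the Enzo Screen-Well FDA Approved Drug Library v2.0 at 25µM, with DMSO at 0.9% (v/v) final. Compounds that reduced counts below 20% of controls were retested in 10-fold dilutions down to 25nM. Cell count and mean cell size, taken as forward scatter area, were measured by flow cytometry relative to solvent-only controls. Each plate carried 6-12 controls, and values are means of 3 biological replicates.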
Consider `CO[C@H]1/C=C/O[C@@]2(C)Oc3c(C)c(O)c4c(O)c(c5c(nc6cc(C)ccn65)c4c3C2=O)NC(=O)/C(C)=C\C=C\[C@H](C)[C@H](O)[C@@H](C)[C@@H](O)[C@@H](C)[C@H](OC(C)=O)[C@@H]1C` [Rifaximin] (concentration: 25 µM), for which the mean cell size was found to be 0.922 ± 0.039.

As for `CN1C(=O)CC(C)(c2ccccc2)C1=O` (centres undefined) [Methsuximide] (concentration: 25 µM), the mean cell size was 1.03 ± 0.03. `NCC[C@H](O)C(=O)N[C@@H]1C[C@H](N)[C@@H](O[C@H]2O[C@H](CN)[C@@H](O)[C@H](O)[C@H]2O)[C@H](O)[C@H]1O[C@H]1O[C@H](CO)[C@@H](O)[C@H](N)[C@H]1O` [Amikacin Disulfate] (concentration: 25 µM) gave a mean cell size of 0.994 ± 0.028. As for `CCC[C@@H]1C[C@@H](C(=O)N[C@@H]([C@H]2O[C@H](SC)[C@H](O)[C@@H](O)[C@H]2O)[C@@H](C)O)N(C)C1` [Lincomycin·HCl] (concentration: 25 µM), the figure is 1.1 ± 0.045; as for `CO[C@H]1/C=C/O[C@@]2(C)Oc3c(C)c(O)c4c(O)c(c(/C=N/N5CCN(C)CC5)c(O)c4c3C2=O)NC(=O)/C(C)=C\C=C\[C@H](C)[C@H](O)[C@@H](C)[C@@H](O)[C@@H](C)[C@H](OC(C)=O)[C@@H]1C` [Rifampin (Rifampicin)] (concentration: 25 µM), 0.964 ± 0.0034; as for `CCOC(=O)[C@H](CCc1ccccc1)N[C@H]1CCc2ccccc2N(CC(=O)O)C1=O` [Benazepril·HCl] (concentration: 25 µM), 0.965 ± 0.012.

`C=CC[C@@H]1/C=C(\C)C[C@H](C)C[C@H](OC)[C@H]2O[C@@](O)(C(=O)C(=O)N3CCCC[C@H]3C(=O)O[C@H](/C(C)=C/[C@@H]3CC[C@@H](O)[C@H](OC)C3)[C@H](C)[C@@H](O)CC1=O)[C@H](C)C[C@@H]2OC` [Tacrolimus (Fk506)] (concentration: 25 µM): the mean cell size is 0.83 ± 0.065. Take `O=C(O)CCCc1ccccc1` [Sodium Phenylbutyrate] (concentration: 25 µM): the mean cell size turned out to be 0.936 ± 0.024.

The compound `OC(c1cc(C(F)(F)F)nc2c(C(F)(F)F)cccc12)C1CCCCN1` (centres undefined) [Mefloquine·HCl] (concentration: 2.5 µM) yielded a mean cell size of 0.9935 ± 0.0057. Regarding `COc1cc(CNC(=O)CCCC/C=C/C(C)C)ccc1O` [Capsaicin] (concentration: 25 µM), the mean cell size is 0.903 ± 0.021.

Consider `C[C@H](CCC(=O)O)[C@H]1CC[C@H]2[C@@H]3[C@H](O)C[C@@H]4C[C@H](O)CC[C@]4(C)[C@H]3CC[C@]12C` [Chenodiol (Chenodeoxycholic Acid)] (concentration: 25 µM), for which the mean cell size came out at 0.946 ± 0.037. As for `CCC1=C(C)CN(C(=O)NCCc2ccc(S(=O)(=O)NC(=O)N[C@H]3CC[C@H](C)CC3)cc2)C1=O` [Glimepiride] (concentration: 25 µM), the mean cell size came out at 0.94 ± 0.02. As for `CCC1(c2ccccc2)C(=O)NCNC1=O` [Primidone] (concentration: 25 µM), the figure is 1 ± 0.021; as for `CO[C@@]12[C@H](COC(N)=O)C3=C(C(=O)C(C)=C(N)C3=O)N1C[C@@H]1N[C@@H]12` [Mitomycin C] (concentration: 2.5 µM), 1.22 ± 0.059; as for `Nc1nc(O)c2ncn(CCC(CO)CO)c2n1` [Penciclovir] (concentration: 25 µM), 0.95 ± 0.021. `CCN(CC)CCOc1ccc(C(=C(Cl)c2ccccc2)c2ccccc2)cc1` [Clomiphene Citrate] (concentration: 25 µM) came in with a mean cell size of 0.897 ± 0.013. For `CC(C)(C(=O)c1cccnc1)c1cccnc1` [Metyrapone] (concentration: 25 µM), the mean cell size is 1.04 ± 0.058. `C=CC(N)CCC(=O)O` (centres undefined) [Vigabatrin] (concentration: 25 µM) gave a mean cell size of 1.002 ± 0.0073.

On to `COC(=O)CCc1ccc(OCC(O)CNC(C)C)cc1` (centres undefined) [Esmolol] (concentration: 25 µM), for which the mean cell size stood at 0.9278 ± 0.0077. Compound `CO[C@@]1(NC(=O)C2SC(=C(C(N)=O)C(=O)O)S2)C(=O)N2C(C(=O)O)=C(CSc3nnnn3C)CS[C@@H]21` (some centres undefined) [Cefotetan Disodium] (concentration: 25 µM) yielded a mean cell size of 0.951 ± 0.017. Turning to `N=C(N)N/N=C/c1c(Cl)cccc1Cl` [Guanabenz Acetate] (concentration: 25 µM), the mean cell size was determined as 0.988 ± 0.044. For `Cc1[nH]c(=O)c(C#N)cc1-c1ccncc1` [Milrinone] (concentration: 25 µM), the mean cell size was determined as 0.919 ± 0.051. In the case of `c1ccc2c(CC3=NCCN3)cccc2c1` [Naphazoline·HCl] (concentration: 25 µM), the mean cell size amounted to 0.94 ± 0.024. As for `CC[C@@H]1C(=O)OC[C@@H]1Cc1cncn1C` [Pilocarpine·HCl] (concentration: 25 µM), the figure is 0.97 ± 0.049. In the case of `Nc1ccn([C@@H]2O[C@H](CO)[C@@H](O)C2(F)F)c(=O)n1` [Gemcitabine·HCl] (concentration: 25 nM), the mean cell size was determined as 1.12 ± 0.024. On to `NC[C@@H]1O[C@H](O[C@H]2[C@@H](O)[C@H](O[C@@H]3[C@@H](O)[C@H](N)C[C@H](N)[C@H]3O[C@H]3O[C@H](CO)[C@@H](O)[C@H](O)[C@H]3N)O[C@@H]2CO)[C@H](N)[C@@H](O)[C@@H]1O` [Paromomycin Sulfate] (concentration: 25 µM), for which the mean cell size came to 0.949 ± 0.012. In turn, `CCC(=O)O[C@]1(C(=O)CCl)[C@@H](C)C[C@H]2[C@@H]3C[C@H](F)C4=CC(=O)C=C[C@]4(C)[C@@]3(F)[C@@H](O)C[C@@]21C` [Halobetasol Propionate] (concentration: 25 µM) had a mean cell size of 0.971 ± 0.034. For `CCN(CC)CCOC(=O)C1(C2CCCCC2)CCCCC1` [Dicyclomine·HCl] (concentration: 25 µM), the mean cell size amounted to 0.9222 ± 0.0091. Compound `O=C(O)[C@H]1/C(=C/CO)O[C@@H]2CC(=O)N21` [Clavulanate Potassium] (concentration: 25 µM) registered a mean cell size of 0.994 ± 0.011. With `CC(C)C(=O)OCC(=O)[C@@]12O[C@H](C3CCCCC3)O[C@@H]1C[C@H]1[C@@H]3CCC4=CC(=O)C=C[C@]4(C)[C@H]3[C@@H](O)C[C@@]12C` [Ciclesonide] (concentration: 2.5 µM), the mean cell size was 0.9714 ± 0.0087. Turning to `Clc1ccc(CO/N=C(\Cn2ccnc2)c2ccc(Cl)cc2Cl)c(Cl)c1` [Oxiconazole Nitrate] (concentration: 25 µM), the mean cell size was found to be 0.933 ± 0.016. The value for `CC(=O)O[C@H]1C[C@@H]2CC[C@@H]3[C@H](CC[C@@]4(C)[C@H]3C[C@H]([N+]3(C)CCCCC3)[C@@H]4OC(C)=O)[C@@]2(C)C[C@@H]1N1CCCCC1` [Vecuronium Bromide] (concentration: 25 µM) was 0.858 ± 0.043; that for `CN(C)CCC=C1c2ccccc2CCc2ccccc21` [Amitriptyline·HCl] (concentration: 25 µM) was 0.915 ± 0.037. In turn, `CC1=Nc2ccc(Cl)cc2S(=O)(=O)N1` [Diazoxide] (concentration: 25 µM) returned a mean cell size of 1.01 ± 0.064. For the compound `Cc1[nH]cnc1CN1CCc2c(c3ccccc3n2C)C1=O` [Alosetron·HCl] (concentration: 25 µM), the mean cell size turned out to be 0.954 ± 0.059. `O=C(C1CCCCC1)N1CC(=O)N2CCc3ccccc3C2C1` (centres undefined) [Praziquantel] (concentration: 25 µM) gave a mean cell size of 0.996 ± 0.028. As for `CCCc1cc(=O)[nH]c(=S)[nH]1` [Propylthiouracil] (concentration: 25 µM), the figure is 1.02 ± 0.048; as for `CCc1cc(C(N)=S)ccn1` [Ethionamide] (concentration: 25 µM), 1.05 ± 0.03; as for `O=C(CCCCCCC(=O)Nc1ccccc1)NO` [Vorinostat] (concentration: 250 nM), 0.947 ± 0.035.
